Assay results: PubChem BioAssay (EPA / NIEHS)
Results filed as inconclusive are left out. Calls of active or inactive are those of the source. Rule for the calls: active = hit-call score of the fitted dose curve at least 0.9, where 1 is the maximum; inconclusive = response in the unintended direction; inactive = score below 0.9.

What was measured:
[1] = target: Cellular tumor antigen p53 (Homo sapiens) (UniProt P04637); assay: TOX21_p53_BLA_p2_ratio: Tox21 HCT-116 p53 Agonism Beta-lactamase Assay, Ratio, Phase 2 (AID 2283592)
Chain of Cellular tumor antigen p53 (Homo sapiens) (P04637 whole entry, looked up): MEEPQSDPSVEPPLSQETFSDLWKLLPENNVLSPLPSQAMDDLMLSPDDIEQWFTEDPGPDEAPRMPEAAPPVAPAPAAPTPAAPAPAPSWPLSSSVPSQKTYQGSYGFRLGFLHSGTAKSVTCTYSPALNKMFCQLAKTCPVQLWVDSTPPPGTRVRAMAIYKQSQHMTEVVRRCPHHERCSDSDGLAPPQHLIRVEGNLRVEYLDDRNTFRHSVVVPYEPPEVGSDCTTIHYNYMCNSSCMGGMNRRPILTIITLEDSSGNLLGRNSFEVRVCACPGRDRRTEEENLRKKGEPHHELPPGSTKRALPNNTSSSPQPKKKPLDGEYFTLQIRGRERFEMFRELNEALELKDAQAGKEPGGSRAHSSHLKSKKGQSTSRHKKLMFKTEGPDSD
Method in brief: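 HCT116 cells carrying a p53-responsive beta-lactamase reporter were plated, incubated 5 h at 37C, then dosed with compounds in DMSO (217-fold dilution) for 16 h. CCF4-AM substrate was added for 2 h at room temperature; the 460/530 nm emission ratio gave gain-of-signal activity relative to DMSO.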

[2] = target: Cellular tumor antigen p53 (Homo sapiens) (UniProt P04637); assay: TOX21_p53_BLA_p3_ratio: Tox21 HCT-116 p53 Agonism Beta-lactamase Assay, Ratio, Phase 3 (AID 2283596)
Method in brief: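 HCT116 p53-bla cells (4000/well) given compound in DMSO (217-fold dilution) after 5 h, incubated 16 h at 37C. CCF4-AM substrate 2 h at room temperature; 460/530 nm emission ratio, gain fitted against DMSO.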

[3] = target: Cellular tumor antigen p53 (Homo sapiens) (UniProt P04637); assay: TOX21_p53_BLA_p5_ratio: Tox21 HCT-116 p53 Agonism Beta-lactamase Assay, Ratio, Phase 5 (AID 2283599)
Method in brief: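 HCT-116 p53-bla cells (4000/well) plated 5 h, dosed with compound (217-fold DMSO dilution) for 16 h at 37 C; CCF4-AM substrate 2 h at room temperature. Activity is the 460/530 nm emission ratio (405 nm excitation), fitted in gain-of-signal direction versus DMSO.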

[4] = TOX21_p53_BLA_p5_viability: Viability Assessment in the Tox21 HCT-116 p53 Agonism Beta-lactamase Assay, Phase 5 (AID 2283600)
Method in brief: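 Cells were plated at 4000/well, rested 5 h at 37C, then given compounds in DMSO (217-fold dilution) for 16 h at 37C, 5% CO2. Following the CCF4-AM beta-lactamase read, CellTiter-Glo was added and luminescence was read after 30 min at room temperature.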

[5] = target: Cellular tumor antigen p53 (Homo sapiens) (UniProt P04637); assay: TOX21_p53_BLA_p4_ratio: Tox21 HCT-116 p53 Agonism Beta-lactamase Assay, Ratio, Phase 4 (AID 2283601)
Method in brief: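 HCT-116 p53 beta-lactamase reporter cells (4000/well) preincubated 5 h, then compound (217-fold dilution of DMSO stock) for 16 h at 37C. CCF4-AM substrate added 2 h at room temperature; 460/530 nm emission ratio fitted upward versus DMSO.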

[6] = ATG_XTT_Cytotoxicity: Cytotoxicity Assessment in the Attagene TRANS-FACTORIAL HepG2 Assay (AID 2283584)
Method in brief: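 HepG2 human liver cells, transiently transfected with multiple GAL4-UAS reporter units, were dosed and read at 24 h by XTT as cell number. Loss of signal was fitted relative to DMSO negative control baseline.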

[7] = TOX21_p53_BLA_p3_viability: Viability Assessment in the Tox21 HCT-116 p53 Agonism Beta-lactamase Assay, Phase 3 (AID 2283593);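 note: cells exposed to compound for 16 h before reading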
Method in brief: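 HCT116 cells, 4000/well, dosed 5 h after plating by pin transfer (217-fold dilution from DMSO stock) and incubated 16 h at 37C, 5% CO2. Viability read as ATP luminescence with CellTiter-Glo after 30 min at room temperature.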

[8] = TOX21_p53_BLA_p4_viability: Viability Assessment in the Tox21 HCT-116 p53 Agonism Beta-lactamase Assay, Phase 4 (AID 2283597);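 note: hits lower the luminescence signal meaning cytotoxicity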
Method in brief: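 HCT116 p53-bla cells (4000/well) rested 5 h at 37C, then received compounds in DMSO (217-fold dilution) for 16 h at 37C, 5% CO2. CellTiter-Glo was added after the CCF4-AM read, and luminescence was read after 30 min at room temperature.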

Measured: AC50

CNC(=O)Oc1ccc(N(C)C)c(C)c1
inactive: [1] | [2] | [3] | [4] | [5]

COC(N)=O
not listed: [2] | [4]
inactive: all other assays above

CC1(C)CN=C(NN=C(/C=C/c2ccc(C(F)(F)F)cc2)/C=C/c2ccc(C(F)(F)F)cc2)NC1
inactive: [6] | [8] | [5]
active: [1] 20.6 µM | [7] 31.6 µM | [2] 39.5 µM | [3] 44.7 µM | [4] 46.1 µM

C/C(=N\NC(=O)Nc1cc(F)cc(F)c1)c1ncccc1C(=O)O
inactive: [6] | [1] | [7] | [2] | [4]

CO/N=C(/C(=O)OC)c1ccccc1COc1ccccc1C
active: [1] 27.1 µM
inactive: all other assays above

CCCCC(CC)COC(=O)c1c(Br)c(Br)c(Br)c(Br)c1C(=O)OCC(CC)CCCC (stereo unspecified)
inactive: [1] | [2] | [3] | [5]

CCCCOCC1CO1 (stereo unspecified)
not listed: [7] | [8]
inactive: all other assays above

CCOP(=S)(NC(C)C)Oc1ccccc1C(=O)OC(C)C (stereo unspecified)
active: [8] 33.5 µM
not listed: [2]
inactive: all other assays above

C=C(C)C(=O)OCC1CO1 (stereo unspecified)
inactive: all assays above

CC(=O)CCc1ccc2c(c1)OCO2
inactive: [6] | [1] | [2] | [3] | [4]

c1ccc2c(c1)sc1ccccc12
inactive: all assays above

O=c1[nH]c2ccccc2c(=O)o1
not listed: [7]
inactive: all other assays above

CCOP(=S)(S)OCC
not listed: [3] | [7]
inactive: all other assays above

CC1=C(C(=O)Nc2ccccc2)S(=O)(=O)CCO1
active: [1] 22.1 µM | [3] 15.8 µM | [5] 21 µM
inactive: [6] | [8] | [4]

COP(=O)(O)OC
active: [4] 85.6 µM
not listed: [3] | [8]
inactive: all other assays above

O=S(=O)(c1ccc(O)cc1)c1ccc(O)cc1
not listed: [3] | [5]
inactive: all other assays above

Cc1c([N+](=O)[O-])cc2c(c1[N+](=O)[O-])C(C)(C)CC2(C)C
inactive: [6] | [1] | [2] | [4] | [5]
